In the library only some 5.4% were active in any assay of this set; here they are far more common.
ALR inh – blocks human ALR sulfhydryl oxidase activity | P55789 | purified ALR, DTT oxidation, H2O2 HRP-luminol luminescence | inhibition, % (concentration not given with the values) | 290,000 compounds, 3.8% hits | AID 485317;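 active = mean replicate inhibition above about 79%, with every replicate also reaching it, limit read from the data; inconclusive = only one of the two criteria met; inactive = mean below limit and not every replicate reaching it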
Target sequence (P55789 whole entry, looked up): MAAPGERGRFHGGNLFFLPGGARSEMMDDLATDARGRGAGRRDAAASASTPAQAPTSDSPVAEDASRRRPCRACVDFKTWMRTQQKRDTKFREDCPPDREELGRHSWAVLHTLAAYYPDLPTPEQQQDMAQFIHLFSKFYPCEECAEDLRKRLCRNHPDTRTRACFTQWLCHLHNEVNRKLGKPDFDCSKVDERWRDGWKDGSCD
CSC inhib – blocks cancer stem cells; cancer stem cell-like cells viability, luminescence; inhibition, % at 7.5 µM; 300,000 compounds, 1.1% hits; AID 2717; in the data active = inhibition above about 75%; inconclusive = no clear call, values can overlap the other calls; tested in HMLE shEcad cells
PP1 counter – PP1-alpha (human) inhibition in PP5 counter-screen. P62136. inhibition, % at 6.7 µM. purified PP1alpha, OMFP fluorescence. 320,000 compounds, 0.9% hits;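 active = inhibition above the mean inhibition of all tested compounds plus 3 SD, computed separately for each screening campaign, cut at about 15% in these data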
Target sequence (P62136 whole entry, looked up): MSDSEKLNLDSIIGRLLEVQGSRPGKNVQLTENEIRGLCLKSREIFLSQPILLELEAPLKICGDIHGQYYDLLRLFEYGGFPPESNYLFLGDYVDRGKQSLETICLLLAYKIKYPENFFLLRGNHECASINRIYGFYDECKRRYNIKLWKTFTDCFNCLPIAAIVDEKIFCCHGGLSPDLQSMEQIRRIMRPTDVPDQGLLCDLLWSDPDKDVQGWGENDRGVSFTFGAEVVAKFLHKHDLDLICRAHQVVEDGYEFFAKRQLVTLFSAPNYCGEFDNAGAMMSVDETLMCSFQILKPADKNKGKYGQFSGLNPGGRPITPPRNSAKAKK
PP5 inh – blocks human protein phosphatase 5 activity; purified PP5c, OMFP substrate fluorescence; inhibition, % at 6.7 µM; 320,000 compounds, 0.18% hits;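 active = inhibition above the campaign's mean inhibition across all tested compounds plus 3 SD, cut at about 9.5% in these data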;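 also: 0% = DMSO only and 100% = 100 µM cantharidin control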
Calb FLC – affects C. albicans growth with fluconazole | C. albicans CaCi-2 (fluconazole-resistant clinical isolate) + fluconazole, Alamar Blue growth, 48 h | growth inhibition, % (no concentration beside the values) | 300,000 compounds, 0.57% hits;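 active = growth inhibition above about 58% in most replicates, limit read from the data, passing the limit was not always enough; inconclusive = exactly half the replicates above a set limit; inactive = most replicates below a set limit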;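 also: all wells also contain fluconazole at 8 µg/ml as a sub-toxic cotreatment; 0% = median of DMSO wells and 100% = median of geldanamycin control wells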
Numbers without * were called inactive; ? = inconclusive; . = no result shown; ! = not confirmed by another sample.

SMILES	ALR inh	CSC inhib	PP1 counter	PP5 inh	Calb FLC
COc1ccccc1-c1nnc2n1N=C(c1ccc(O)c(O)c1)CS2	99.0*	-14.2	-4.0	7.7	?
Cc1cc2cc(CNC(=S)NCc3ccccc3)ccc2n1C	-5.4	-11.0	1.6	3.1	-22.8
CCOC1=C/C(=C/c2c(N)n3oc(C)cc3nc2=O)C=CC1=O	90.7*	-6.7	-4.0	-0.7	0.7
COc1ccc(-c2cccc([C@H]3[C@@H]4C=CCC[C@@]4(C)C(=O)N3Cc3ccccc3)c2)cc1	.	82.0*	6.4	1.7	2.5
Cn1c(/N=C/c2c(O)ccc3ccccc23)nc2ccccc21	91.3*	19.7	-0.1	3.9	43.8
COc1ccc(OC)c(CNc2nc3ccccc3n2CCN2CCCCC2)c1	-2.0	0.8	3.2	2.0	-9.0
COc1ccc(NS(=O)(=O)c2ccc3nc(COc4cccc5ccccc45)[nH]c3c2)cc1	-8.6	80.1*	7.5	8.4	31.8
Oc1ccc(C2C[C@H]3CC[C@@H]2C3)cc1O (stereo not given in full)	99.0*	12.7	-0.4	3.5	16.2
CN1CCC(Oc2ccccc2Sc2ccc(C(F)(F)F)cc2)CC1	-67.5	75.3*	3.3	3.9	-0.3
COc1cc(/C=C2\SC(=S)N(NC(C)=O)C2=O)ccc1OC(=O)c1ccco1	97.7*	-14.9	.	.	.
O=C(O)C1Nc2c(O)cccc2C2C=CCC12 (stereo not given)	12.4	-11.6	50.0*	5.5	.
COc1ccc(C2c3[nH]c4ccccc4c3C[C@H]3C(=O)N(CCCO)CC(=O)N23)c(OC)c1 (stereo not given in full)	98.8*	-15.8	-3.9	-1.2	2.7
CC(C)NC(=O)c1onc(CSc2ccccc2)c1C(=O)O	32.9	-6.6	3.2	1.6	-2.3
COc1ccc(C2=CC(c3ccc(OC)c(OC)c3)n3nnnc3N2)c(OC)c1 (stereo not given)	-14.0	-6.0	-9.8	0.9	?
COc1cc(/C=C2\SC(=S)N(CC(=O)O)C2=O)ccc1OS(=O)(=O)c1ccc(C)cc1	89.4*	4.5	4.4	1.0	.
Cc1nc2ccccc2c(=O)n1/N=C/c1ccccc1O	7.3	-4.9	-2.8	-0.1	3.0
O=C(Nc1ccc2c(c1)OCCO2)N1CCN(c2ccccc2)CC1	90.5*	-6.9	1.4	3.7	17.2
COc1ccc(C(CCNCc2ccc(OC(C)C)cc2)c2ccccc2OC)cc1 (stereo not given)	-4.9	101.2*	11.7	0.1	29.9
O=C(COc1ccc(Cl)cc1Cl)NCc1ccco1	20.1	5.7	0.2	-1.5	-12.4
O=C(Cc1ccccc1)NCC(=O)OCc1cccc([N+](=O)[O-])c1	2.6	-2.9	-1.6	1.1	-1.8
O=S(=O)(Nc1nc2ccccc2s1)c1ccc(Br)s1	2.0	31.7	1.8	0.6	89.0*
COc1ccc2c(C)c(C(=O)N3CCN(Cc4ccccc4)CC3)oc2c1	-5.5	.	.	.	-0.2
CC1CCC(C(C)C)C(OC(=O)C[n+]2cc(-c3ccc(Cl)cc3)n3c2CCCCC3)C1 (stereo not given)	-2.7	-4.2	0.9	3.0	95.0*
O=S(=O)(Nc1ccc2c(c1)OCO2)c1ccc(F)c(F)c1	88.4*	.	0.6	2.4	.
Cc1ccc(C(=O)Nc2cccc([N+](=O)[O-])c2)cc1S(=O)(=O)Nc1cccc(C(=O)O)c1	5.3	3.1	2.9	4.2	-7.8
SMILES	ALR inh	CSC inhib	PP1 counter	PP5 inh	Calb FLC
COc1cc(/C=C2/SC(=S)N(Cc3ccccc3)C2=O)ccc1OS(C)(=O)=O	0.8	28.6	2.6	-2.3	2.7
CCS(=O)(=O)c1ccc(O)c(NC(=O)COc2ccc(OC)cc2)c1	5.4	8.1	0.0	1.6	-11.6
Cc1cc(=O)[nH]c(SCC(=O)N2CCC(Cc3ccccc3)CC2)n1	-2.6	-1.0	-2.0	-0.7	1.8
CC1CCCCN1C(=O)CSCC(=O)Nc1nc(-c2cccs2)cs1 (stereo not given)	2.9	-2.5	3.2	1.4	1.8
Cc1ccc(N2CCN(C(=O)NC3CCCCC3)CC2)c(C)c1	.	6.5	0.8	2.1	-4.7
Cc1ccc(NC2CCCN(C(=O)c3snnc3C)C2)cc1C (stereo not given)	99.0*	9.4	-0.9	1.0	1.3
COc1ccc(S(=O)(=O)N(C)CC(=O)NCCC2=CCCCC2)cc1	-23.2	-10.8	-0.6	3.0	-6.4
CCc1ccc(S(=O)(=O)/N=C2/C=C(Sc3ncn[nH]3)C(=O)c3ccccc32)cc1	-56.8	104.0*	2.8	7.4	.
CCc1ccc(NC(=O)CCCNC(=O)Cn2cnc3sc(C)c(C)c3c2=O)cc1	0.3	16.4	14.8	0.0	-3.2
O=C(NCc1ccc2c(c1)OCO2)C1CC(=O)N(CCc2ccc(F)cc2)C1 (stereo not given)	1.4	-19.3	-0.2	0.8	3.1
O=c1c2cnn(-c3ccccc3)c2ncn1Cc1ccccc1F	-1.8	-1.3	-0.7	3.8	-10.7
O=[N+]([O-])c1ccccc1/C=N/n1c(-c2ccccc2)n[nH]c1=S	6.8	-5.2	-2.1	-1.1	14.5
CCOC(=O)N1CCN(CCC(=O)Nc2cccc(Br)c2)CC1	-12.2	-5.3	17.5*!	-0.4	-10.2
COc1ccc(C(=O)N2CCN=C2SCc2cccnc2)c(OC)c1	99.7*	-1.7	-7.1	0.8	-2.4
O=C(CCc1ccccc1)OCC(=O)c1ccc([N+](=O)[O-])cc1	-2.3	-1.8	-2.6	5.1	2.5
COc1cc(C(=O)N/N=C(\Cc2ncc[nH]2)c2ccccc2)cc(OC)c1OC	20.2	91.3*	-2.0	1.9	-22.4
CC(OC(=O)c1ccco1)C(=O)Nc1nc(-c2ccccc2)cs1 (stereo not given)	-8.2	-1.7	.	.	.
O=C(NCC(c1ccco1)N1CCN(c2ccc(F)cc2)CC1)c1ccco1 (stereo not given)	55.2	1.9	-2.5	-2.0	-9.8
CC(=O)NS(=O)(=O)c1ccc(NC(=O)c2ccc3c(c2)C(=O)N(CCC(C)C)C3=O)cc1	91.7*	-3.3	-3.8	0.6	11.9
O=C(Nc1nnc(CSCc2ccc(F)cc2)s1)c1cccc([N+](=O)[O-])c1	1.4	21.4	2.4	3.8	-11.8
COc1ccc(C(=O)N2CCCC(Nc3ccc(F)c(F)c3)C2)c(OC)n1 (stereo not given)	20.3	-14.5	3.7	2.7	-2.4
Cc1nc2ccccc2c(=O)n1CCc1ccc(O)cc1	95.8*	5.1	2.3	-2.1	3.0
CCOC(=O)C(=Cc1ccc(-n2ccnc2)cc1)C(=O)OCC	53.7	86.3*	-0.4	0.8	31.6
NNS(=O)(=O)c1ccc2c(c1)Cc1cc(S(=O)(=O)NN)ccc1-2	98.8*	-6.2	5.4	1.4	0.8
O=C(CN1CCC(n2nnc3cc(F)ccc32)CC1)NNC(=O)c1ccccc1	-3.2	-14.4	-2.8	0.6	-5.7
CC(C)CNC(=O)Nc1ccc(F)c(Cl)c1	-2.7	-2.0	1.0	0.6	30.3
c1ccc(CSc2ncccn2)cc1	-3.1	-2.5	-0.2	2.5	-17.3
